Experimental data: PubChem BioAssay (NCATS)
Where “and” joins values, the source holds several entries; their conditions need not be identical. Equal entries are not always repeated. Records with an inconclusive call do not appear. A call without a number means that no potency is given here. Calls of active or inactive are those of the source. Calls follow the shape of the dose curve; as a rule, active = well fitted curve in the direction sought with a large enough effect; inconclusive = small, poorly fitted or top-dose-only effect, or another doubt; inactive = no such curve, though single readings can be large; an effect the other way counts as inactive or inconclusive.

Key:
[1] = SW1088 Cancer Cell Toxicity qHTS against the NCATS CANVASS Library (AID 1347350); also: nearly all actives have a fitted effect of over 75% in size; also: potency is read from the fitted curve at half-maximal effect
Summary of the method: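 Bortezomib titration and single-dose wells served as plate controls. Test compounds, 11 points, acted on 1000 cells/well for 72 h at 37 degrees C; CellTiter-Glo luminescence quantified remaining viable cells.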

[2] = HEK293 18hr Apoptosis Induction qHTS against the NCATS CANVASS Library (AID 1347357)
Summary of the method: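 Cells seeded at 500/well in DMEM + 10% FBS. Compounds pinned, 11 concentrations. 18 h, 37 degrees C/5% CO2. Caspase-Glo 3/7 added, 15 min RT dark, luminescence read.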

[3] = HPAF-II 12hr Apoptosis Induction qHTS against the NCATS CANVASS Library (AID 1347358)
Summary of the method: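 HPAF-II cells, 500/well in DMEM + 10% FBS, exposed 12 hours at 37 degrees C to compound (11-point). Caspase-Glo 3/7 added for 15 min at room temperature; luminescence reflects caspase-3/7 activity.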

[4] = HEK293 24hr Apoptosis Induction qHTS against the NCATS CANVASS Library (AID 1347359)
Summary of the method: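 Caspase-3/7 activation measured as luminescence from the DEVD-based Caspase-Glo reagent, 15 min at room temperature, following 24-hour compound treatment of HEK293 cells.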

[5] = HPAF-II 18hr Apoptosis Induction qHTS against the NCATS CANVASS Library (AID 1347360)
Summary of the method: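 Seed HPAF-II cells at 500/well in DMEM + 10% FBS, pin-transfer compounds, incubate 18 hours at 37 degrees C/5% CO2, add Caspase-Glo 3/7 reagent, wait 15 min, read luminescence.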

[6] = HEK293 12hr Apoptosis Induction qHTS against the NCATS CANVASS Library (AID 1347361)
Summary of the method: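 Cells are seeded, dosed with an 11-point compound series and incubated 12 hours. Caspase-3/7 activity is detected by luminescent DEVD-substrate reagent after 15 minutes at room temperature.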

[7] = target: Luciferin 4-monooxygenase (Photinus pyralis) (UniProt P08659); assay: Firefly luciferase counterscreen qHTS: Assay Interference Panel against the NCATS CANVASS Library (AID 1347363); also: series mostly up to about 57 µM
Sequence of Luciferin 4-monooxygenase (Photinus pyralis) (P08659 whole entry, looked up): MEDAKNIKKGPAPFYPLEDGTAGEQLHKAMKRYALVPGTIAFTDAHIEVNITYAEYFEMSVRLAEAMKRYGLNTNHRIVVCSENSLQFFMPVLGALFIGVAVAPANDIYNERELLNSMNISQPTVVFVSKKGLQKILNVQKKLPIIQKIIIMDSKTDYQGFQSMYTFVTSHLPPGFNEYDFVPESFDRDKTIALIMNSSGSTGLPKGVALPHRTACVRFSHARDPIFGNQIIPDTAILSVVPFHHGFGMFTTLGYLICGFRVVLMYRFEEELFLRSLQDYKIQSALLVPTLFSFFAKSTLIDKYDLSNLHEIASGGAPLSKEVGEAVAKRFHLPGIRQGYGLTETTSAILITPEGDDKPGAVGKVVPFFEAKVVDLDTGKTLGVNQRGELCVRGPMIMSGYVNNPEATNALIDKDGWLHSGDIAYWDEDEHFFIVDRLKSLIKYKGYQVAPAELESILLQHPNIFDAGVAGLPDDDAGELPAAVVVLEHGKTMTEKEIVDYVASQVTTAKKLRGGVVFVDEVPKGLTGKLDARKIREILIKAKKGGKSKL
Summary of the method: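 Luminescence inhibition readout: compounds (11-point qHTS) sat 15 min at room temperature with substrate mix (0.013 mM luciferin and ATP), then firefly luciferase was added and signal read 5 min later.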

[8] = KB-3-1 Cancer Cell Toxicity qHTS against the NCATS CANVASS Library (AID 1347366); also: nearly all actives have a fitted effect of over 75% in size; also: potency is read from the fitted curve at half-maximal effect
Summary of the method: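 Luminescence from CellTiter-Glo (10 min, room temperature) measured KB-3-1 viability after 72 hr compound exposure at 37C. Cells were seeded at 500/well and tested in an 11-point series.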

[9] = G06 Cancer Cell Toxicity qHTS against the NCATS CANVASS Library (AID 1347368); also: nearly all actives have a fitted effect of over 60% in size; also: potency is read from the fitted curve at half-maximal effect
Summary of the method: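 G06 dog glioma cells, 500 per well, exposed 72 hr at 37C, 5% CO2 to compounds in an 11-point series. Cytotoxicity read as ATP content by CellTiterGlo luminescence.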

[10] = MCF7 Cancer Cell Toxicity qHTS against the NCATS CANVASS Library (AID 1347369)
Summary of the method: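 Cells seeded at 500/well, then compound pinned. Plates incubated 72 hr at 37C, 5% CO2. CellTiterGlo added; luminescence read.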

[11] = target: Nuclear receptor subfamily 1 group I member 3 (Homo sapiens) (UniProt Q14994); assay: qHTS for Constitutive Androstane Receptor (CAR) Antagonist screened against the NCATS CANVASS Library (AID 1347372); also: potency is read from the fitted curve at half-maximal effect
Sequence of Nuclear receptor subfamily 1 group I member 3 (Homo sapiens) (Q14994 whole entry, looked up): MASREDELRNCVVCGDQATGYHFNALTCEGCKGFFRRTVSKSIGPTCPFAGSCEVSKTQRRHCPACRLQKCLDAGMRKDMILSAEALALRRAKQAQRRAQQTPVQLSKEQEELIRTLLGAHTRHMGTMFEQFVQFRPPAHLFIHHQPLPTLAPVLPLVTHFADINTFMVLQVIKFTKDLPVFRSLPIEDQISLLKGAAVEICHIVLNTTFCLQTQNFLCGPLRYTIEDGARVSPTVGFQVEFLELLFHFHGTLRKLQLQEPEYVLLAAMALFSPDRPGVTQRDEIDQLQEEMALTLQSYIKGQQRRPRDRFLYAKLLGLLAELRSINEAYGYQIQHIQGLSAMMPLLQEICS
Summary of the method: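 HepG2-CYP2B6-hCAR double-stable cells plated, 4hr attach; cpd pin-transferred; CITCO 50 nM final; 24hr 37C/5% CO2; CellTiter-Fluor 1hr (fluorescence), then ONE-Glo luminescence.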

[12] = target: Nuclear receptor subfamily 1 group I member 3 (Homo sapiens) (UniProt Q14994); assay: qHTS for Constitutive Androstane Receptor (CAR) Agonist screened against the NCATS CANVASS Library (AID 1347373);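 also: every well also contained 1.5 µM PK11195 alongside the test compound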
Summary of the method: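 HepG2 cells stably carrying hCAR and a CYP2B6-2.2kb luciferase reporter, treated 24hr at 37C with compounds plus 1.5uM PK11195; activation by ONE-Glo luminescence, viability by CellTiter-Fluor.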

[13] = 10-beta competent E. coli microbial cell viability qHTS against the NCATS CANVASS Library (AID 1347376); also: series mostly up to about 46 µM
Summary of the method: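 10-beta competent E. coli (0.2 OD) were exposed overnight at 37C to compounds in an 11-point series. Viability was read as ATP-dependent BacTiter-Glo luminescence after 20 min at room temperature.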

[14] = DH5-alpha competent E. coli microbial cell viability qHTS against the NCATS CANVASS Library (AID 1347377); conditions: outcome: dose series up to 46.1 µM unless noted
Summary of the method: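 DH5-alpha E. coli suspension was exposed to an 11-point compound series overnight at 37 °C. Viable cells quantified by ATP luminescence (BacTiter-Glo) after 20 min at room temperature.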

[15] = qHTS for H2AX Agonists against the NCATS CANVASS Library (AID 1347378);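 also: phospho-H2AX S139 level in CHO-K1 lysates by TR-FRET emission ratio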
Summary of the method: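 CHO-K1, 1000 cells/well, o/n 37C; cpd several conc, 3 hr 37C, 0.76% DMSO; lyse 30 min RT; cryptate anti-pH2AX(S139) + d2 anti-H2AX, 24 hr RT; HTRF 665/620.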

[16] = qHTS for Inflammasome Signaling Inhibitors: IL-1-beta AlphaLISA screen against the NCATS CANVASS Library (AID 1347379);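 also: human THP-1 cells primed with LPS then triggered with ATP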
Summary of the method: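 THP-1 cells pretreated 1 hr with compound (up to 57.5 uM final), then stimulated with LPS (250 ng/mL final) and ATP (1.25 mM final). Secreted IL-1B measured by AlphaLISA after 16 hr; glyburide as positive control.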

[17] = Inflammasome Signaling qHTS Counterscreen: IL-1-beta AlphaLISA counterscreen against the NCATS CANVASS Library (AID 1347381);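 also: cell-free check with purified IL-1β in medium and no THP-1 cells; series mostly up to about 57 µM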
Summary of the method: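 Cell-free interference check: compounds added to medium spiked with 4 pg purified IL-1β. Anti-IL-1β acceptor beads (6 ug/mL) with 0.6 nM biotinylated antibody added for 1 h at RT, then streptavidin donor beads (24 ug/mL) for 30 min in the dark. AlphaLISA read at 680/615 nm.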

[18] = qHTS assay for small molecule disruptors of mitochondrial membrane potential screened against the NCATS CANVASS Library (AID 1347389); also: nearly all actives have a fitted effect of over 60% in size; also: potency is read from the fitted curve at half-maximal effect
Summary of the method: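 HepG2 cells (2,000/well) plated overnight, then exposed to compounds in 11-point qHTS series for 1 h at 37C before 30 min Mito-MPS dye; depolarization read as fall in red aggregate (590 nm) to green monomer (535 nm) fluorescence.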

[19] = qHTS for inhibitors of Wild type Zika virus screened against the NCATS CANVASS Library (AID 1347396);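 also: ATP luminescence of surviving cells so rescue from viral cell killing; series mostly up to about 46 µM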
Summary of the method: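 Vero 766 cells, 1000/well, o/n attach; cpds pin-transferred (11-pt qHTS); WT Zika added; 72 h, 37C, 5% CO2; CellTiter Glo lumi. Uninfected + vehicle = 100% inhibition.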

[20] = J3T Cancer Cell Toxicity qHTS against the NCATS CANVASS Library (AID 1347371); also: potency is read from the fitted curve at half-maximal effect
Summary of the method: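 J3T dog glioma cells, 500 per well, treated 72 h at 37C with compounds (11-point qHTS); viability from ATP content by CellTiterGlo luminescence; bortezomib titration as control.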

Compound	Potency [1]	Potency [2]	Potency [3]	Potency [4]	Potency [5]	outcome [6]	Potency [7]	Potency [8]	Potency [9]	Potency [10]	Potency [11]	Potency [12]	outcome [13]	outcome [14]	Potency [15]	Potency [16]	outcome [17]	Potency [18]	outcome [19]	Potency [20]
O[C@H]1C=C2[C@H]3CN(Cc4cc5c(cc43)OCO5)[C@H]2C[C@@H]1O	inactive	inactive	inactive	inactive	inactive	inactive	inactive	13.2 µM (active)	6.62 µM (active)	inactive	13.2 µM (active)	inactive	inactive	inactive	inactive	inactive	inactive	inactive	inactive	–
C/C1=C/[C@@H](C)[C@H](O)C/C=C/CC/C=C/C(=O)O[C@@H]1[C@H](C)C(=O)CCCC1CC(=O)NC(=O)C1	inactive	inactive	inactive	inactive	inactive	inactive	inactive	inactive	4.69 µM (active)	inactive	inactive	inactive	inactive	inactive	inactive	inactive	inactive	inactive	inactive	–
CC[C@H]1[C@@H](C)[C@@H](c2cc(OC)c(OC)cc2OC)[C@H](C)[C@@H](c2cc(OC)c(OC)cc2OC)[C@@]12C=C(OC)C(=O)C=C2OC	11.9 µM (active)	inactive	–	inactive	–	inactive	inactive	–	–	inactive	inactive	inactive	inactive	inactive	–	–	inactive	–	–	inactive
CN1CC[C@@]23c4ccccc4N[C@@H]1[C@@]21CCN(C)[C@@H]3Nc2ccccc21	inactive	inactive	inactive	inactive	inactive	inactive	inactive	inactive	–	inactive	inactive	inactive	inactive	inactive	inactive	–	inactive	inactive	inactive	inactive
C[C@@]12CCC[C@@](C)(C(=O)O)[C@H]1CC[C@@]13C[C@@H](CC[C@H]12)[C@](C)(O)C3	inactive	inactive	inactive	inactive	inactive	inactive	inactive	inactive	inactive	inactive	inactive	inactive	inactive	inactive	inactive	inactive	inactive	inactive	inactive	inactive
CO[C@@H]1[C@H](O)[C@@H](C)O[C@@H](OC[C@@H]2C(C)OC(=O)/C=C/[C@H](C)C(O[C@@H]3O[C@H](C)CC4(OC(=O)O[C@@H]4C)C3O)[C@@H](C)CC(C)C(=O)/C=C/[C@H]3OC23)[C@@H]1OC (stereo partly drawn)	inactive	–	inactive	–	inactive	–	inactive	–	16.6 µM (active)	inactive	20.9 µM (active)	inactive	inactive	inactive	inactive	inactive	inactive	inactive	inactive	13.2 µM (active)
COC(=O)[C@@]1(C)CCC[C@]2(C)c3cc(OC)ccc3CC[C@@H]12	–	inactive	inactive	inactive	inactive	inactive	inactive	inactive	inactive	inactive	inactive	–	inactive	inactive	inactive	inactive	inactive	–	inactive	inactive
CC[C@@H]1C[C@@]2(CC)OC(=O)[C@@]3(CC)[C@H](CC)[C@@H]1[C@@H]23	inactive	inactive	inactive	inactive	inactive	inactive	inactive	inactive	inactive	–	–	inactive	inactive	inactive	inactive	inactive	inactive	inactive	inactive	inactive
CC(=O)c1c(C)cc2c(c1O)C(=O)c1c(O)cc(O)cc1C2=O	inactive	inactive	inactive	inactive	inactive	inactive	inactive	inactive	inactive	inactive	inactive	inactive	inactive	inactive	inactive	inactive	inactive	inactive	inactive	inactive
CC[C@@H](c1cc(OC)c(OC)cc1OC)[C@H](C)[C@@H](/C(C)=C/c1cc(OC)c(OC)cc1OC)c1cc(OC)c(OC)cc1OC	11.9 µM (active)	inactive	inactive	inactive	inactive	inactive	inactive	inactive	inactive	inactive	inactive	inactive	inactive	inactive	inactive	inactive	inactive	23.4 µM (active) and 20.9 µM (active)	inactive	inactive
C/C(=C\[C@@H](C)CC/C=C/CC/C=C/C(=O)O)[C@H](O)[C@H](C)C(=O)CCCC1CC(=O)NC(=O)C1	inactive	inactive	inactive	inactive	inactive	inactive	inactive	inactive	–	inactive	inactive	inactive	inactive	inactive	inactive	inactive	inactive	inactive	inactive	inactive
C/C(=C\[C@H](C)C(=O)C[C@H](O)CC1CC(=O)NC(=O)C1)[C@@H]1OC(=O)CCCC/C=C/[C@@H](O)C[C@@H]1C	inactive	inactive	inactive	inactive	inactive	inactive	inactive	9.35 µM (active)	2.96 µM (active)	inactive	14.8 µM (active)	inactive	inactive	inactive	inactive	34.3 µM (active)	inactive	inactive	inactive	–
C/C=C1/C2=CCCN3C(=O)O[C@H]([C@H]1O)[C@H]23	inactive	inactive	inactive	inactive	inactive	inactive	inactive	inactive	inactive	–	–	inactive	–	inactive	–	inactive	inactive	inactive	inactive	inactive
